# Experimental data as given in PMC5540273 (PLoS ONE, 2017).
# Test system: STK39
# Conditions: concentration: 1 μM, replicates: in singlicate; n = 1
# 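Further: KINOMEscan kinase panel screen.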
row,SMILES,%Inh [%]
1,COC(=O)c1c(-c2ccccc2)c2cc(Cl)ccc2c(=O)n1Cc1ccc(S(C)(=O)=O)cc1,0
2,FC(F)(F)c1ccc(-c2cc(-c3c[nH]nc3-c3ccccn3)ccn2)cc1 [GW599550],0
3,COc1ccc(NC(=O)c2ccc(-c3cc(-c4nnc(C)o4)ccc3C)cc2)cc1 [GW595885],21
4,Cl.Cl.c1ccc(-c2cc3ccncc3cc2OC2CCNCC2)cc1 [GSK1122999],0
5,CS(=O)(=O)CCNCc1nc(-c2ccc3ncnc(Nc4ccc(OCc5cccc(F)c5)c(Cl)c4)c3c2)cs1.Cl [GW583340],1
6,Cn1ccc2ncnc(Oc3ccc(NC(=O)Nc4cccnc4)c(Cl)c3)c21,0
7,Fc1cccc(COc2ccc(Nc3ncnc4sc(-c5ccc[nH]5)cc34)cc2Cl)c1 [GW707818],9
8,Cl.Cn1ccc(-c2cccc(Nc3ccnc4cc(-c5nccs5)ccc34)c2)n1 [GW525701],6
9,CS(=O)(=O)CCNCc1ccc(-c2ccc3ncnc(Nc4ccc(OCc5ccccc5)c(Cl)c4)c3c2)o1.Cl [GW574783],5
10,COc1ccc(Nc2nccc(N3CCC(NC(=O)Nc4ccc5c(c4)OCO5)C3)n2)cc1 (stereo not shown) [GSK1379745],17
11,Fc1cccc(COc2ccc(Nc3ncnc4nn5ccccc5c34)cc2Cl)c1 [GW689066],0
12,Cc1ccc(O)cc1Nc1cc(C(F)(F)F)nc2ccc(-c3ccncc3)cc12 [GW630823],0
13,Cl.Fc1ccccc1COc1ccc(Nc2ncnc3ccc(-c4nnc(C(F)(F)F)o4)cc23)cc1Cl [GW424170],0
14,Clc1ccc(-c2cc(-c3c[nH]nc3-c3ccccn3)ccn2)cc1 [GW681251],1
15,C[C@H]1CC[C@@H](C(=O)Nc2ccccc2)CN1c1cc(-c2ccc3c(N)n[nH]c3c2)nc(N)n1 [GSK2283293],0
16,Oc1ccc2ncnc(Nc3ccc(OCc4ccccc4)cc3)c2c1 [GI262866],0
17,N#Cc1ccc(Oc2ccc(Nc3ncnc4cc[nH]c34)cc2Cl)cc1,15
18,CC(C)(C)c1ccc(-n2cnc3c(N)ncnc32)cc1 [SKF-97263],0
19,Cc1ccc(C)c(NC(=O)NCCNc2ccnc(Nc3ccc(F)cc3)n2)c1 [GSK1379878],0
20,CCn1c(-c2ccncc2)nc2cnccc21 [SB-735216],6
21,COc1ccc(NC(=O)Nc2ccc(C)c(-c3ccc(C(=O)Nc4ccncc4)cc3)c2)cc1 [GSK1398475],0
22,Clc1cc(Nc2ncnc3cc[nH]c23)ccc1OCc1ccccn1,8
